# Experimental data from the supplement of paper PMC7556523.
# Key:
# [1] = system: Sporothrix brasiliensis CBS 133006; assay: growth inhibition relative to untreated control; higher = more growth inhibition (more antifungal activity), active = 80 or more; extreme values may be limits of the assay; conditions: 1 µM; 48 h
# Method in brief: (§1)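 Before testing, the reference isolates were kept in brain heart infusion broth with 2% glucose at 36°C for 7 days to give yeast-form cells. These cells, at 1 x 10^5 CFU/ml, received library compounds at a final 1 μM and were held 48 h at 35°C in 5% CO2. Growth was checked by eye under an inverted light microscope and quantified spectrophotometrically in quadruplicate, and the value is percent growth inhibition versus untreated cells.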
# [2] = system: Sporothrix schenckii ATCC 32286; assay: as above; conditions: 1 µM; 48 h
# Method in brief: as §1
Structure (SMILES),growth inhibition [1],growth inhibition [2]
Clc1ccc(-n2cc(COc3ccnc4ccccc34)nn2)cc1,13.5% (inactive),10% (inactive)
CC(C)C(Oc1cccc2ccccc12)C(=O)O (stereo unspecified),23.2% (inactive),4.25% (inactive)
COc1ccc(C2=NN(C3CCCCCC3)C(=O)C2(C)C)cc1OCCCCOc1ccc(-c2nn[nH]n2)cc1,6.25% (inactive),0% (inactive)
CC(C)(C)n1nc(Cc2ccc(F)c(Cl)c2)c2c(N)ncnc21,14.2% (inactive),0% (inactive)
Oc1c(I)cc(I)c2cccnc12,99.5% (active),94.5% (active)
CCc1ccccc1-n1c(C)cn2c3c(=O)n(C(C(=O)OC)C(C)C)c(=O)n(C)c3nc12 (stereo unspecified),15.8% (inactive),0% (inactive)
Cc1ccc(Oc2ccc(NC(=O)CNc3ccccc3N3CCCC3=O)cc2)cc1,0% (inactive),0% (inactive)
CCC(Sc1nc2ccccc2o1)C(=O)Nc1nccs1 (stereo unspecified),5.75% (inactive),15.5% (inactive)
O=C(NCCc1ccn(-c2ccccc2)n1)C1CCCCC1,11.5% (inactive),6.25% (inactive)
O=C([C@@H](c1ccc(Cl)cc1)c1cccnc1)N1CCN(c2ccc(C(F)(F)F)cc2)CC1,25.2% (inactive),2% (inactive)
Cc1ccccc1C(=O)N1N=C(Nc2ccccc2)SC1(C)C,10.5% (inactive),16% (inactive)
N=C(N)Nc1ccc(-c2ccc(-c3ccc(NC(=N)N)cc3Cl)o2)c(Cl)c1,19.8% (inactive),0% (inactive)
CN1CCN(S(=O)(=O)c2ccc(-c3ccc4c(Nc5ccc6nn[nH]c6c5)ccnc4c3)cc2)CC1,4.25% (inactive),7.5% (inactive)
